Source: PubChem BioAssay (several laboratories)
The list is not random: actives were taken first. Their share in the collection is about 4.3%.
FAS-TE inh – FAS thioesterase domain inhibitors, primary screen, biochemical, fluorescence intensity, uHTS | Fatty acid synthase (Homo sapiens), P49327 | recombinant FAS-TE, OMFH fluorogenic substrate, fluorescence endpoint | inhibition, % at 15 µM | hit rate 0.67% among 360,000 | AID 602261, 2012;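 active means compounds whose normalised, plate-corrected inhibition of enzyme fluorescence in the single-dose primary screen is 50% or more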
rCAG binder – binders of r(CAG) RNA repeats, primary screen, biochemical, fluorescence; inhibition, % at 3 µM; AID 651821, 2012; r(CAG) RNA repeat, TO-PRO-1 dye displacement fluorescence; hit rate 1.3% among 370,000;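 active means inhibition above the plate cutoff, the mean of all test compounds on that plate plus 3 SD, cut at about 35% in these data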;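 further: higher means more dye released from RNA so lower well fluorescence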
NadD inh – inhibitors of S. aureus NadD, primary screen, biochemical, colorimetric, uHTS; purified NadD enzyme, colorimetric absorbance read-out; inhibition, % at 20 µM; hit rate 0.78% among 360,000; AID 602399, 2012; in the data active means inhibition above about 26%
GRIN3A LBD mod – binders of NR3A ligand-binding domain, primary screen, biophysical, differential scanning fluorimetry, uHTS | Tm shift relative to glycine control, % at 25 µM | hit rate 2.5% among 340,000 | NR3A LBD differential scanning fluorimetry, Tm shift; 0% = protein alone, 100% = glycine-bound protein | AID 1259313, 2017;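 active means melting temperature shift of at least 10% of the positive control shift, at one fixed dose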
Large screens that a line does not name were inactive.

COC(=O)C1=C(C)N(Cc2cccc(C(F)(F)F)c2)C(=NCc2cc(OC)c(OC)c(OC)c2)NC1c1ccc(F)cc1 (centres undefined)	none (no result: FAS-TE inh, NadD inh, GRIN3A LBD mod)
Cc1cc2nc(CS)[nH]c2cc1C	none
Cc1cc2c(=O)n(C)c(SCC(=O)NC3CCCC3)nc2s1	none
CN1Cc2nnn(Cc3ccccc3)c2-c2cc(F)ccc2S1(=O)=O	none (no result: FAS-TE inh, NadD inh, GRIN3A LBD mod)
CCN(Cc1cn(CC2CCCCC2)nn1)S(=O)(=O)c1ccccc1Br	none (no result: FAS-TE inh, NadD inh, GRIN3A LBD mod)
Cc1onc(-c2ccccc2)c1C(=O)OCC(=O)N(C)c1c(N)n(Cc2ccccc2)c(=O)[nH]c1=O	none
O=C(NC(=S)Nc1cccc(F)c1)c1cccc([N+](=O)[O-])c1	none
O=C(NCC1CCN(C(=O)C(=O)c2cccs2)CC1)c1ccncc1	none (no result: FAS-TE inh, NadD inh, GRIN3A LBD mod)
CCNC(=O)OCCC12CC3CC(CC(C3)C1)C2	none
COc1ccc(C(=O)N/N=C/c2ccc(OC(=O)c3cccc4ccccc34)c([N+](=O)[O-])c2)cc1	GRIN3A LBD mod 12
COc1cccc(/C=C2\SC(=S)N(CCC(=O)NCCc3ccc(O)cc3)C2=O)c1	GRIN3A LBD mod 16
O=C(Nc1cccc(-c2csc(Nc3ccc(Cl)cc3)n2)c1)c1ccccc1	GRIN3A LBD mod 25.4
COc1ccc(NC(=O)CN(C)C(=O)c2cn(-c3ccccc3)nc2-c2ccc(OC)cc2)cc1	none
N[C@H](C(=O)N1CCC[C@@H]1C(=O)N1CCC2CCN(S(=O)(=O)c3ccccc3)CC21)c1ccccc1 (some centres undefined)	none (no result: FAS-TE inh, NadD inh, GRIN3A LBD mod)
CN(C)S(=O)(=O)c1cc(NC(=O)COC(=O)Cc2ccc(Br)cc2)ccc1Cl	GRIN3A LBD mod 15
CCCCCCc1cc2cc(S(=O)(=O)c3ccc(F)c(Cl)c3)c(=O)oc2cc1O	GRIN3A LBD mod 33
Nc1nc2ccccc2n1C(=O)c1ccco1	GRIN3A LBD mod 15.5
O=C(CSc1nnc(-c2cccs2)n1-c1ccccc1)N1CCCC1	GRIN3A LBD mod 11
CCOC(=O)C1CCCN(C(=O)COc2ccc(C(C)(C)C)cc2)CC1 (centres undefined)	none (no result: GRIN3A LBD mod)
C=CC[C@]1(O)C(=O)N(c2ccccc2)c2ccccc21	none (no result: FAS-TE inh, NadD inh, GRIN3A LBD mod)
Cc1ccc(N2CCN(c3ccc(NCc4nc5ccccc5n4C)cc3)CC2)cc1	GRIN3A LBD mod 13
CCOc1ccccc1CN1CCNC(=O)C1CC(=O)N(C)Cc1nonc1C (centres undefined)	none
COc1ccc(Br)cc1CNC(C)c1ccccc1 (centres undefined)	GRIN3A LBD mod 21.0
CC(C)(C)n1cnc2cc(NS(=O)(=O)c3ccccc3)ccc21	GRIN3A LBD mod 15
CCc1[nH]c(=O)c(C#N)c2c1CSC(C)(C)C2	GRIN3A LBD mod 13 (no result: rCAG binder)
O=C(NCCc1c[nH]c2ccccc12)Nc1ccccc1	GRIN3A LBD mod 16
C=C/C(C)=C/C[C@H]1C(=C)CCC2[C@](C)(C(=O)O)CCC[C@@]21C (some centres undefined)	none (no result: rCAG binder)
Cc1ccc(C2c3c(n[nH]c3C)C(=O)N2c2ccccc2)cc1 (centres undefined)	none (no result: FAS-TE inh, NadD inh, GRIN3A LBD mod)
CC(=O)Nc1sc(N/N=C/c2ccccc2)nc1-c1ccc(C)cc1	GRIN3A LBD mod 11
O=C(c1cncc(Br)c1)N1CCc2ccccc2C1	GRIN3A LBD mod 15
Cc1cc(/C=C(\C#N)C(=O)NCCc2c[nH]c3ccccc23)c(C)n1C	none
COC(=O)CC#C[C@@H](C)[C@H](NS(=O)(=O)c1ccc(C)cc1)C(C)(C)C	none (no result: FAS-TE inh, NadD inh, GRIN3A LBD mod)
Cc1ccc(S(=O)(=O)N(C(=O)c2ccncc2)c2ccc(OC(=O)c3ccncc3)c3ccccc23)c(C)c1	none (no result: rCAG binder)
CCc1ccc(/C=N/NC(=O)c2c[nH]c3ccccc23)s1	GRIN3A LBD mod 30
CCCCn1c(N)c(N(CC(C)C)C(=O)CSc2nnc(-c3ccc(Cl)cc3)o2)c(=O)[nH]c1=O	GRIN3A LBD mod 10.1
CCCCNS(=O)(=O)c1ccc(NC(=O)C2CCCO2)cc1 (centres undefined)	GRIN3A LBD mod 12
O=S(=O)(c1ccccc1)c1cnn2c(C(F)(F)F)cc(-c3ccc(F)cc3)nc12	GRIN3A LBD mod 14
COc1ccc(-c2cc(C3CCN(c4cc(Cl)nc(N)n4)CC3)[nH]n2)cc1	none
O=C1c2cccc([N+](=O)[O-])c2C(=O)N1C1CCCCC1	none
CN1/C(=C/C(=O)c2ccc(Cl)cc2)Sc2cc3c(cc21)OCO3	GRIN3A LBD mod 16
Cc1cc(C)cc(NC(=O)NCCCN2CCN(c3ccc(F)cc3)CC2)c1	none (no result: FAS-TE inh, NadD inh, GRIN3A LBD mod)
Cc1ccc(/C=N/NC(=O)CCCOc2ccc(Cl)cc2Cl)cc1	GRIN3A LBD mod 12.1
COc1cc(/C=C2\C(=O)N(c3ccccc3)N=C2C)ccc1Oc1ccc([N+](=O)[O-])cc1[N+](=O)[O-]	NadD inh 36
COc1ccc(NS(=O)(=O)c2cc(Br)cc3c2N(C(C)=O)CC3)cc1	GRIN3A LBD mod 35
O=S(=O)(c1cccc(C(F)(F)F)c1)N1CCC(c2nc3ccccc3[nH]2)CC1	none
